High-throughput results from PubChem.
HCV inhibitor: inhibitors of hepatitis C virus infection; Potency, µM (titrated, usually from 41.8 µM), for the others: top-dose activity change, negative = inhibition, usual class: inhibitors; Huh7.5.1 HCVcc-Cre infection, luciferase reporter, 44 h; 340,000 compounds, 3.4% hits; active = well fitted inhibition curve with a large enough effect; inconclusive = small, poorly fitted or top-dose-only effect, or another doubt; inactive = no such curve, though single readings can be large or run the other way; also: potency is read from the fitted curve at half-maximal effect; % is scaled to controls: 0 for no effect and ±100 for the full control effect
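1,000 cells/well; 4 h culture; + compound; + HCVcc-Cre (~0.5 moi); 44 h; luciferase substrate, RT 15 min; read 15 sec.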
Marburg entry inh: inhibitors of Marburg virus binding or cell entry | 300,000 compounds, 1.8% hits | Potency, µM (top dose mostly 37.8 µM), for the others: at the highest dose activity change, negative = inhibition, hits mostly inhibitors | Marburg virus pseudotyped entry inhibition, cell reporter; calls by dose curve; tested in HEK293 cells; also: potency is read from the fitted curve at half-maximal effect; % is scaled to controls: 0 for no effect and ±100 for the full control effect
HCMV inh: blocks human cytomegalovirus replication | AID 1259415 | HFF cells, HCMV-luciferase reporter, 72 h; stronger effect = lower value | activity change, negative = inhibition, % at 57.5 µM | 410,000 compounds, 4.5% hits; in the data active = activity change below about -60%; inconclusive = no clear call, values can overlap the other calls; inactive = above about -39%; also: % is scaled to controls: 0 for no effect and ±100 for the full control effect
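After 16 h attachment at 37C, HFF cells received test compound and HCMV-luciferase (1 PFU/cell); reporter luminescence read 72 h later, data normalized against buffer-only and known inhibitor Salinomycin.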
LASV entry inh: Lassa virus entry inhibition | Lassa virus pseudotype entry inhibition, cell reporter | 300,000 compounds, 1.2% hits | Potency, µM (top dose mostly 37.9 µM), for inactives: at the top dose activity change, negative = inhibition, most hits filed as inhibitors | AID 540256; calls by dose curve; tested in HEK293 cells; also: potency is read from the fitted curve at half-maximal effect; % is scaled to controls: 0 for no effect and ±100 for the full control effect; nearly all actives have a fitted effect of over 50% in size
FMDV antiviral: blocks foot and mouth disease virus; FMDV antiviral cell-based qHTS; Potency, µM (titrated, usually from 57.9 µM), for the others: at the highest dose activity change, negative = inhibition, most hits filed as inhibitors; 410,000 compounds, 1.2% hits; AID 1159524; calls by dose curve; tested in HEK293T cells; also: read-out not given here; potency is read from the fitted curve at half-maximal effect; % is scaled to controls: 0 for no effect and ±100 for the full control effect; nearly all actives have a fitted effect of over 45% in size
SARS PLpro yeast-1: blocks SARS-CoV papain-like protease in a yeast assay; S. cerevisiae expressing SARS-CoV PLpro, growth rescue; AID 485353; 330,000 compounds, 0.19% hits; Potency, µM (series often up to 32.9 µM), for the others: at the highest dose activity, positive = growth rescue, usual class: activators; calls by dose curve; also: potency is read from the fitted curve at half-maximal effect; 0% is about no effect; nearly all actives have a fitted effect of over 55% in size
SARS PLpro yeast-2: Inhibits SARS-CoV PLP in yeast, hit validation | 1,000 compounds, 19% hits | yeast expressing SARS-CoV PLpro, growth phenotype rescue | calls only | shares compounds with SARS PLpro yeast-1; call rule not given here
* marks the source's active call; other numbers are inactive results; i = inactive; ? = inconclusive; / = no result given; + = active, no number; ! = a repeat was not active; [ ] = dose if it differs, or a comment. Hits are enriched below; roughly 8% of the tested compounds scored in any of these assays.

SMILES	HCV inhibitor	Marburg entry inh	HCMV inh	LASV entry inh	FMDV antiviral	SARS PLpro yeast-1	SARS PLpro yeast-2
COc1ccc(C2=NN(C(=O)c3ccc(Cl)c([N+](=O)[O-])c3)C(c3ccccc3)C2)cc1 (centres undefined)	?	?	-12	?	0%	?	?
CCCOc1ccc(C(=O)Nc2ccc3oc(-c4ccc5ccccc5c4)nc3c2)cc1	/	/	36	12%[46.1 µM]	24%	/	/
CCOc1ccc(C(=O)Nc2c(C)nc(Nc3ccccc3)nc2Nc2ccccc2)cc1OCC	/	?	?	-23%[46.1 µM]	-17%	/	/
CNC[C@@H]1Oc2ccc(NC(=O)Nc3c(C)noc3C)cc2CC(=O)N([C@H](C)CO)C[C@H]1C	1%	/	/	/	-9%	11µM*	i
CC(NC(=O)COC(=O)Cc1ccc(Cl)cc1)c1ccccc1 (centres undefined)	24%	-19%[46.1 µM]	-3	-3%[46.1 µM]	-3%	-7%	/
NCCc1nc2cccnc2n1-c1ccccc1	/	/	12	?	-22%	/	/
COCCn1ccc2c(OCC(=O)NCc3ccc(F)cc3)cccc2c1=O	/	/	6	?	-20%	/	/
CCCNC(=O)Cn1nc(C)c2c(C)n(-c3ccccc3)nc2c1=O	/	/	-36	1%[46.1 µM]	-12%	/	/
COc1ccc(S(=O)(=O)NCCN2CCOCC2)c2ccccc12	17%	0%	30	5%	/	20µM*	i
COc1ccc(CNC(=O)CCc2c(C)nn(-c3ccc(N4CCCC4)nn3)c2C)c(OC)c1	/	/	-39	8%[46.1 µM]	-1%	/	/
CCN(CC)CCNC(=O)c1cnn(-c2ncc3c(n2)-c2ccc(OC)cc2CC3)c1C	/	/	/	/	-18%	/	/
CC(C(=O)c1ccccc1)N1C(=O)c2ccccc2C1=O (centres undefined)	1%	-4%	-26	?	1%	?	i
COc1ccc(C(=O)Oc2ccc(=O)n(-c3ccccc3)n2)cc1	-3%	8%	14	23%	-8%	/	+
O=[N+]([O-])c1ccc(/C=N/N2CCN(c3ccncc3S(=O)(=O)N3CCCCC3)CC2)cc1	12%	9%	-34	5%	-10%	3.2µM*	i
COC(=O)c1ccc(CN2C(=O)[C@]3(OCCC=C[C@@H]3C)c3cc(OC)ccc32)cc1	/	-23%[14.2 µM]	/	/	/	/	/
O=C(Nc1ccc(S(=O)(=O)Nc2ccccc2F)cc1)N1CCCCC1	-17%	1%	19	-2%	19%	?	+
COc1ccc(C2OC(=O)c3ccccc3S2)cc1 (centres undefined)	9%	?	-11	4%	4%	?	i
COc1cccc(NC(=O)COC(=O)CNS(=O)(=O)c2c(F)cccc2F)c1	20%	?	18	14%	3%	?	i
Cc1ccc(SCCC(=O)Nc2c(C)n(C)n(-c3ccccc3)c2=O)cc1	-3%	13%	-34	-10%	-10%	?	i
COc1cc(-c2cc(C)c3cccc(OC)c3n2)cc2c1OCCN(C(=O)CCn1nc(C)cc1C)C2	/	/	/	/	-14%	/	/
Oc1ccccc1/C=N/Nc1ncc(Br)cn1	?	-24%	-98*	-5%	49%	?	i
CCOc1cccc(/C=N/Nc2ccc(S(=O)(=O)N(CC)CC)cn2)c1O	?	?	-100*	?	0%	7.9µM*	i
Cc1ccc(CC(=O)O/N=C(\N)c2cccc([N+](=O)[O-])c2)cc1	26%	-2%	12	-4%	27%	/	i
CCn1c(=O)cc(OCC(=O)N2CCCCCC2)c2ccccc21	-12%	-2%	161	-10%	-13%	0%	/
C=CCOc1ccc(/C(O)=C2\C(=O)C(=O)N(CCCN3CCOCC3)[C@H]2c2ccc(OC)cc2)cc1	/	15%	/	/	/	/	/
O=c1cnc2ccccc2n1Cc1ccc(Br)cc1	?	4%[46.1 µM]	27	18%	11%	-17%	/
